Results on ten compounds are retold here after ChEMBL document CHEMBL3988442, “University of Dundee, Small-Polar-MMV Screening Library” (2021).

Holding throughout (parameters): scale not given: direction of the effect not stated beside the values
Assay [1] addresses Protein translocase subunit SecA (Escherichia coli (strain K12)) (UniProt P10408). Nature of the assay: Assay to Identify E. coli SecA ATPase Inhibitors. The class given is functional. To be noted: 30 µM.
The target of assay [2] is T1, Ubiquitin-activating enzyme e1, putative (Leishmania donovani (strain BPK282A1)) (UniProt E9BSI1).
T1 sequence (whole entry): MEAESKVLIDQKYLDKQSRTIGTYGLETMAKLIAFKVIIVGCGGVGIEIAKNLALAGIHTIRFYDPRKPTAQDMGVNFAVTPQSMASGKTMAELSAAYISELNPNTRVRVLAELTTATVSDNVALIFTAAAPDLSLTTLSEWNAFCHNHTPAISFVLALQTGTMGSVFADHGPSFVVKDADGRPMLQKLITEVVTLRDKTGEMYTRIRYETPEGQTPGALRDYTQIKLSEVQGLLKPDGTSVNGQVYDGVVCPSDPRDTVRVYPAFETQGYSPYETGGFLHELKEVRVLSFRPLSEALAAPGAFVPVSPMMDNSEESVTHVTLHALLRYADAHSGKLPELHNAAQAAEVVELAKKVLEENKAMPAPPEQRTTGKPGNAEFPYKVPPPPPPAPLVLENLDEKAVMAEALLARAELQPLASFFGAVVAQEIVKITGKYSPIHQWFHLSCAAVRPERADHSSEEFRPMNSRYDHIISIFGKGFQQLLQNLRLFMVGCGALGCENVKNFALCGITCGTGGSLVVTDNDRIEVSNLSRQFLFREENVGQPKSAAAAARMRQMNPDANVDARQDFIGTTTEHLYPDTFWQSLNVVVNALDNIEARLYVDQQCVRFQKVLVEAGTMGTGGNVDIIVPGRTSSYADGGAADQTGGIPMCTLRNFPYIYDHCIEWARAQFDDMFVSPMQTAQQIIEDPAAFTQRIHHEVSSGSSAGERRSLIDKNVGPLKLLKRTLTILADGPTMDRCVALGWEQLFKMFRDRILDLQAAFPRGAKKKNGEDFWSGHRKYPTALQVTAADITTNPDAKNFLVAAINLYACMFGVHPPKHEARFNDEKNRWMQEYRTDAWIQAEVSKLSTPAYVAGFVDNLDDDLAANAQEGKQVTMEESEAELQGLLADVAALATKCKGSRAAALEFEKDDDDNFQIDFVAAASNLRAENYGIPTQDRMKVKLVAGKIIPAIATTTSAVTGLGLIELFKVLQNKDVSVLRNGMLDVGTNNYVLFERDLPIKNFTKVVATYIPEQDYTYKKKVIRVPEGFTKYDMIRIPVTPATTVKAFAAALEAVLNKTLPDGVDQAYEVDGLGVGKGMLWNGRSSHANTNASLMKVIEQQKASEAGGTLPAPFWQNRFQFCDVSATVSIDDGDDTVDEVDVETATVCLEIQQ
Nature of the assay: Leishmania donovani Ubiquitin Activating Enzyme (LdE1). Format: functional. To be noted: 30 µM.

For assay [3], the target named is AMP-activated protein kinase, AMPK (Homo sapiens) (UniProt P54646+O43741+P54619+Q9UGJ0+Q9Y478+Q13131+Q9UGI9). Kind of assay: AMP-dependent Kinase enzyme assay. An in vitro enzyme assay that detects ADP turnover that is directly proportional to AMPK activity. This uses naive AMPK that is activated during the assay with MK-8722. To be noted: 30 µM. Format: functional.

Assay [4] has as its target Sialic acid-binding Ig-like lectin 9 (Homo sapiens) (UniProt Q9Y336). Kind of assay: Hs-Siglec9 ALPHAscreen SOP 20170721. To be noted: 10 µM.
In another assay the test system is Trypanosoma cruzi. Kind of assay: Trypanosoma cruzi phosphomannomutase and mannose-1-phosphate guanylyltransferase assay. To be noted: 10 µM. The class given is functional.
The target in assay [5] is T2, Arginase-2, mitochondrial (Homo sapiens) (UniProt P78540).
T2 sequence (whole entry): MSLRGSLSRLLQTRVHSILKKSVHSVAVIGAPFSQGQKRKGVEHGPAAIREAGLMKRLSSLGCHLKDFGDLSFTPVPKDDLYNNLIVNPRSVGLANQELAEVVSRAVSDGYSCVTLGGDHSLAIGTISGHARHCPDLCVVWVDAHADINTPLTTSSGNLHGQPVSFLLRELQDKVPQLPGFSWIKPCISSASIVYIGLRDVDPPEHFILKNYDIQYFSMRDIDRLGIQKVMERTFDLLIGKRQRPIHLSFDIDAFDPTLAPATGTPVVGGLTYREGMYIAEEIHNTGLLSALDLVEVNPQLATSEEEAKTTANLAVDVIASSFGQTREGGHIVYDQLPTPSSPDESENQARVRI
Kind of assay: in vitro enzyme assay to detect the production of urea directly proportional to the activity of Arginase II. Further: in the data most compounds retested in dose-response had high values. To be noted: 33.3 µM. The class given is functional.

In assay [6] the target is T3, Proteasome subunit beta (Trypanosoma cruzi) (UniProt O96673).
T3 sequence (whole entry): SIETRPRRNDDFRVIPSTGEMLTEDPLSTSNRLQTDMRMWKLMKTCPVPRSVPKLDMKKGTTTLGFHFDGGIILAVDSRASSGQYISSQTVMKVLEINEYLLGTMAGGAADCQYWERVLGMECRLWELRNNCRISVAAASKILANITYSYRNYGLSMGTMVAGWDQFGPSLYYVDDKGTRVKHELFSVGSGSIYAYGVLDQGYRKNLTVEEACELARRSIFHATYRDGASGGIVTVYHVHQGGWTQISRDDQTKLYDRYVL
Nature of the assay: Trypanosoma cruzi proteasome chymotrypsin-like activity (TcProtChymo) assay. Further: in the data most compounds retested in dose-response had high values. To be noted: 9.37 µM. Format: functional.

The next assay is filed under the species Homo sapiens. Kind of assay: To identify inhibition of the IFN signalling (Jak-Stat) pathway via expression of an eGFP reporter gene under the control of an IFN-stimulated response element (ISRE) containing MxA promoter. Format: functional. To be noted: 30 µM.
Assay [7] addresses T4, Tyrosyl-tRNA synthetase, putative (Trypanosoma cruzi (strain CL Brener)) (UniProt Q4DSP6).
T4 sequence (whole entry): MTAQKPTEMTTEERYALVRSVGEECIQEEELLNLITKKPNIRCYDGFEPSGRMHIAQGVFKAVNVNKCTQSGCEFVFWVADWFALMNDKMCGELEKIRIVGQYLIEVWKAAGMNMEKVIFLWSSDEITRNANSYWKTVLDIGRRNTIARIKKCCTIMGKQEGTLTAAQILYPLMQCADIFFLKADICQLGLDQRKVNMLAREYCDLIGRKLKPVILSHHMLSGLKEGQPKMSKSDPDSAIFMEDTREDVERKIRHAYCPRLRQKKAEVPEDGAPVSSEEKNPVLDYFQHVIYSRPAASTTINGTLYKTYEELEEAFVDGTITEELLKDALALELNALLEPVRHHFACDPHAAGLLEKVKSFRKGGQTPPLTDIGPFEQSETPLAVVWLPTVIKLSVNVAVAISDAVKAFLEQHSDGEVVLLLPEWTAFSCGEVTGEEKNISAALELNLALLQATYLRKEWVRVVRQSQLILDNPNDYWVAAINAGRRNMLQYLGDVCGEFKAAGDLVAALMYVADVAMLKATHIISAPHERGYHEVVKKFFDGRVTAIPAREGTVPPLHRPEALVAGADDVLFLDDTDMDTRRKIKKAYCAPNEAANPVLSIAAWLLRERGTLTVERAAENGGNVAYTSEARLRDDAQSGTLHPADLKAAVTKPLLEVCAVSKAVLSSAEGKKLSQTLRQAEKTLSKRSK
Kind of assay: Trypanosoma cruzi tyrosyl tRNA synthetase (TcYRS) _High Tyrosine SOP. Further: in the data most compounds retested in dose-response had high values. The class given is functional. To be noted: 30 µM.

Assay [8] has as its target T4, Tyrosyl-tRNA synthetase, putative (Trypanosoma cruzi (strain CL Brener)). Kind of assay: Trypanosoma cruzi tyrosyl tRNA synthetase (TcYRS) SOP. The class given is functional. To be noted: 30 µM.
Assay [9] concerns the target Chromo domain-containing protein 1 (Saccharomyces cerevisiae (strain ATCC 204508 / S288c) (Baker's yeast)) (UniProt P32657). Nature of the assay: ScCHD-1 Enzyme Inhibition Assay. Further: in the data most compounds retested in dose-response had high values. The class given is functional. To be noted: 30 µM.

SMILES strings stand for the structures. For some assays here: Entries with a potency or affinity are not part of this list.

Chain of Chromo domain-containing protein 1 (Saccharomyces cerevisiae (strain ATCC 204508 / S288c) (Baker's yeast)) (P32657 whole entry, the tested form may be a part): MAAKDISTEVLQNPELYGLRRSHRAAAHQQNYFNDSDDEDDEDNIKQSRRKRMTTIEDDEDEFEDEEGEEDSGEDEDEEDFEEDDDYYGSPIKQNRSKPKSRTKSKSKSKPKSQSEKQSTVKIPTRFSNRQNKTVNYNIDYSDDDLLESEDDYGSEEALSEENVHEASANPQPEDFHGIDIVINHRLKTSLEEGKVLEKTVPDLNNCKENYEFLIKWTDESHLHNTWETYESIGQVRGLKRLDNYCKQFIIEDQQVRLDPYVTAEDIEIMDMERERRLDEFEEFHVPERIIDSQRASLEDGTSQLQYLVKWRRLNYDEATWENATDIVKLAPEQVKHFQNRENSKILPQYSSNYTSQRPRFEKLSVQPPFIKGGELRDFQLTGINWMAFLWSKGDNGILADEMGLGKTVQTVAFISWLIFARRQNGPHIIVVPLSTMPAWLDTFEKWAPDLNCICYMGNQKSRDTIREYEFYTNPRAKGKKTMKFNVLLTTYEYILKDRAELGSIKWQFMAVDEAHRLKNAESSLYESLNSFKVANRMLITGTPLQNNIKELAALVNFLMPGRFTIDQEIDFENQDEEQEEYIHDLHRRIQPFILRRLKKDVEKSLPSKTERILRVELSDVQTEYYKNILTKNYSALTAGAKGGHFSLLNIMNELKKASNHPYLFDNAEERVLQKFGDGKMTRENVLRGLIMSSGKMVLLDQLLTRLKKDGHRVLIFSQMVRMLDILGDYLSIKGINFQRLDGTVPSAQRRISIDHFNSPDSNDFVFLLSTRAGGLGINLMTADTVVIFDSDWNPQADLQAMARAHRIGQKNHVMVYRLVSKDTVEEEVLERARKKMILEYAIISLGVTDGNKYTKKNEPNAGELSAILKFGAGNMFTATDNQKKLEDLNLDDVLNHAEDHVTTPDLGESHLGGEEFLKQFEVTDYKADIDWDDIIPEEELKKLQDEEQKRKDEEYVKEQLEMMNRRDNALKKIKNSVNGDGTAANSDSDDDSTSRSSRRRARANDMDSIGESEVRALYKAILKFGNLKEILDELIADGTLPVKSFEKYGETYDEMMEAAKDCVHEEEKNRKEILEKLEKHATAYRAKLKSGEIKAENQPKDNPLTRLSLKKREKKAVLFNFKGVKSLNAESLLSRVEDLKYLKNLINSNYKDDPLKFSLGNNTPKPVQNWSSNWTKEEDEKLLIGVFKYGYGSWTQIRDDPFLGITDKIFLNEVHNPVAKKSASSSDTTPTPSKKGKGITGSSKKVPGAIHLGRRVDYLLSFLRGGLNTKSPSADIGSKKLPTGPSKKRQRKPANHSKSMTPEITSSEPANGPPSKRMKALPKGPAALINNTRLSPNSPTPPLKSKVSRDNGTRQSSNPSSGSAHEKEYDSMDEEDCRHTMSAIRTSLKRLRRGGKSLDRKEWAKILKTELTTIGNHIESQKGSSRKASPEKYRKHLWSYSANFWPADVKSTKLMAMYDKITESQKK
Chain of Protein translocase subunit SecA (Escherichia coli (strain K12)) (P10408 whole entry): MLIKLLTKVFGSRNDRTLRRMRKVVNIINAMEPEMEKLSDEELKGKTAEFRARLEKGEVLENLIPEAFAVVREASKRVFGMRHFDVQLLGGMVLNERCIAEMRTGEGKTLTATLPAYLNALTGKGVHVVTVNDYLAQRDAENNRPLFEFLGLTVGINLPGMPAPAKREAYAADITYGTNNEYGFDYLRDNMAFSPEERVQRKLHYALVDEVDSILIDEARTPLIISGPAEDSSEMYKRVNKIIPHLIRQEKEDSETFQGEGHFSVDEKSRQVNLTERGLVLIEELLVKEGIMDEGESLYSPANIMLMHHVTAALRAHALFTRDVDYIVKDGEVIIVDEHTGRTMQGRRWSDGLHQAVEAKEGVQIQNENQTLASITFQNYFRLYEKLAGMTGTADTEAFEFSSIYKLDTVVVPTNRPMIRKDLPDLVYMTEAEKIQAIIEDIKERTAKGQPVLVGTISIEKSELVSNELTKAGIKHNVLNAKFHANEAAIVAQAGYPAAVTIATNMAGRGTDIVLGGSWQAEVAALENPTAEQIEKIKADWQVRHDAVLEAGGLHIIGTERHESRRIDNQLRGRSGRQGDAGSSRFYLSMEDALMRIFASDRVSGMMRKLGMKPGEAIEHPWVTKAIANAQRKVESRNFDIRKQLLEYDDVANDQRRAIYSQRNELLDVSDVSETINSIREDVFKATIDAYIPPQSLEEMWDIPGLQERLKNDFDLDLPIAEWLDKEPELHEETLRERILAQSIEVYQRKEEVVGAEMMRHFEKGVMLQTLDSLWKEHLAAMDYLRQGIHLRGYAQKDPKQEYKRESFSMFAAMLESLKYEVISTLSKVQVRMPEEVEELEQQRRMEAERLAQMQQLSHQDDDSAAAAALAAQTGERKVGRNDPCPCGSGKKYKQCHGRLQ
Chain of Sialic acid-binding Ig-like lectin 9 (Homo sapiens) (Q9Y336 whole entry): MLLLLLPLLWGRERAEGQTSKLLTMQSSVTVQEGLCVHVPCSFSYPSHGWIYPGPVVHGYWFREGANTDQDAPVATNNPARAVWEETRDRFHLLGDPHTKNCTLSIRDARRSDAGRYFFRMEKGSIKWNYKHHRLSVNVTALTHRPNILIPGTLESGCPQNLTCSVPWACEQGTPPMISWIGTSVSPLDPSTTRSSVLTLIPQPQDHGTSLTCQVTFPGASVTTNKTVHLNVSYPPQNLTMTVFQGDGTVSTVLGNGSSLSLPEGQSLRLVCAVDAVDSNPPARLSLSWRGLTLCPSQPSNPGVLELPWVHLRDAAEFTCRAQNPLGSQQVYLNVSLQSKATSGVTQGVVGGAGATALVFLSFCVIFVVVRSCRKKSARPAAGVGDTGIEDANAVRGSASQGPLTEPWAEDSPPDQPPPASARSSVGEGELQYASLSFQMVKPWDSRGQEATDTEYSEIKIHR

On to `Cn1cc(NC(=O)Cn2c(CS(C)(=O)=O)nc3ccccc32)cn1`, for which the Percent Effect in [1] was -2.27%; in assay [2], 7.89%; in assay [3], 3.88%; in assay [4], 2.76%; with Trypanosoma cruzi, 0.0974%; in assay [5], -1.18%. In addition, the Percent Effect in [6] is 12.6%; in the assay listed under Homo sapiens, -13.6%; in assay [7], 3.19%; in assay [8] it was 13%; in assay [9], -3.67%.
As to `CN(CCCC#N)C1CCCN(Cc2noc(C3CC3)n2)C1` (stereo not given), the Percent Effect in assay [1] is -1.64%; in [2], 15.3%; in assay [3], -17%; in assay [4] it was 7.77%; in the assay on Trypanosoma cruzi it was 0.68%; in [5] it was 5.74%. Further, the Percent Effect in [6] was 12.8%; in the assay listed under Homo sapiens, -4.02%; in assay [7], 4.21%; in assay [8], 7.69%; in assay [9], -5.25%.
For the compound `CC(=O)N1CC(=O)N(c2cnn(C)c2)CC12CCN(Cc1ccoc1)C2` (stereo not given), the Percent Effect was -1.18% in assay [1]; 5.41% in [2]; 1.2% in assay [3]; -0.95% in assay [4]; 1.95% with Trypanosoma cruzi; 1.25% in [5]. For the same compound, the Percent Effect in assay [6] was -1.61%; in the assay filed under Homo sapiens, 5.16%; in assay [7], 2.97%; in assay [8] it was 11%; in assay [9], -1.77%.
Turning to `COc1cccc(CNCc2nnc3n2CC(C(F)(F)F)CC3)c1` (stereo not given), the Percent Effect is 0.608% in [1]; -2.7% in assay [2]; -0.757% in [3]; 8.38% in assay [4]; 1.27% in the assay with Trypanosoma cruzi; 45.4% in [5]. Besides, the Percent Effect in assay [6] was 5.92%; in the assay listed under Homo sapiens, 9.33%; in assay [7], 6.45%; in assay [8], 16.1%; in [9] it was -13%.
For the compound `Cn1nc(CNC(=O)NCc2ccc(Cl)cc2)c2c1CCOC2`, the Percent Effect in assay [1] is -4.99%; in assay [2] it was 5.2%; in [3], 6.43%; in assay [4], 7.81%; in the assay on Trypanosoma cruzi, 3.45%; in assay [5], -7.1%. Moreover, the Percent Effect in [6] was -3.83%; in the assay listed under Homo sapiens it was 20.2%; in [7] it was 0%; in [8], -3.85%; in assay [9] it was -5.33%.
For the compound `Fc1ccc(CN2CCO[C@H]3[C@H](OCC4CC4)CC[C@@H]32)cc1`, the Percent Effect in assay [1] was -2.57%; in assay [2], -2.67%; in [3] it was 3.82%; in [4], 0.245%; with Trypanosoma cruzi, 4.83%; in assay [5], -41.4%. The Percent Effect in assay [6] was 8.89%; in the assay listed under Homo sapiens, -14.2%; in assay [7] it was 2.08%; in assay [8], -30%; in assay [9], -4.58%.
Take `Cc1ccc(C(CNCc2cnn(C(C)C)c2)N2CCOCC2)s1` (stereo not given): the Percent Effect is -3.15% in assay [1]; -2.7% in [2]; -0.219% in assay [3]; -2.96% in assay [4]; -0.391% in the assay with Trypanosoma cruzi; -2.5% in assay [5]. Also, the Percent Effect in assay [6] was 11.1%; in the assay listed under Homo sapiens, -8.39%; in assay [7], 4.95%; in [8], 1.22%; in [9], -6.03%.
For `CC(N(C)Cc1nc2c(cnn2C)c(=O)[nH]1)C(C)(C)C` (stereo not given), the Percent Effect in assay [1] is -4.87%; in assay [2], 13.5%; in assay [3], -4.12%; in assay [4] it was 2.57%; with Trypanosoma cruzi, -10.1%; in assay [5], 2.03%. Besides, the Percent Effect in assay [6] was 7.72%; in the assay filed under Homo sapiens, 24.6%; in assay [7], -1.98%; in assay [8], 3.66%; in [9], -4.7%.
For the compound `Cc1ccc(CN2CCc3ncnc(C4CCOC4)c3CC2)s1` (stereo not given), the Percent Effect is 1.24% in assay [1]; 10.7% in assay [2]; 1.52% in [3]; 6.88% in assay [4]; -2.51% in the assay with Trypanosoma cruzi; -41.4% in [5]. The Percent Effect in assay [6] is 5.98%; in the assay listed under Homo sapiens, 18.1%; in assay [7], 5.21%; in assay [8], 25%; in assay [9], -6.72%.
Consider `O=C(COc1coc(CN2CCCCCC2)cc1=O)c1ccccc1`, for which the Percent Effect was -5.87% in assay [1]; -7.89% in assay [2]; -1.88% in assay [3]; -6.78% in assay [4]; -3.6% with Trypanosoma cruzi; -1.18% in assay [5]. Moreover, the Percent Effect is 9.49% in assay [6]; -1.04% in the assay listed under Homo sapiens; 3.19% in assay [7]; 0% in assay [8]; 72.3% in [9].
